Results on 95 compounds are retold here after PubChem BioAssay AID376 (PDSP, 2006).

The whole screen tested about 2,000 compounds, of which about 250 (12%) were called active. Rule as the data show it: active = hERG blockade below about -20% or above about 20%; inactive = in between. Only a selection was taken, and actives are over-represented in it overall.

The assay deals with Voltage-gated inwardly rectifying potassium channel KCNH2 (Homo sapiens) (UniProt Q12809). Description: KCNH2 potassium channel function modulators, cell-based (AID 376).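 Also: 0% = buffer alone and 100% = reference blocker.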 The conditions noted are these: hERG-expressing cells, channel activity single-concentration screen; concentration not given here. (The hERG channel carries a current that helps repolarise heart muscle cells.)
Voltage-gated inwardly rectifying potassium channel KCNH2 (Homo sapiens), sequence (Q12809 whole entry, looked up): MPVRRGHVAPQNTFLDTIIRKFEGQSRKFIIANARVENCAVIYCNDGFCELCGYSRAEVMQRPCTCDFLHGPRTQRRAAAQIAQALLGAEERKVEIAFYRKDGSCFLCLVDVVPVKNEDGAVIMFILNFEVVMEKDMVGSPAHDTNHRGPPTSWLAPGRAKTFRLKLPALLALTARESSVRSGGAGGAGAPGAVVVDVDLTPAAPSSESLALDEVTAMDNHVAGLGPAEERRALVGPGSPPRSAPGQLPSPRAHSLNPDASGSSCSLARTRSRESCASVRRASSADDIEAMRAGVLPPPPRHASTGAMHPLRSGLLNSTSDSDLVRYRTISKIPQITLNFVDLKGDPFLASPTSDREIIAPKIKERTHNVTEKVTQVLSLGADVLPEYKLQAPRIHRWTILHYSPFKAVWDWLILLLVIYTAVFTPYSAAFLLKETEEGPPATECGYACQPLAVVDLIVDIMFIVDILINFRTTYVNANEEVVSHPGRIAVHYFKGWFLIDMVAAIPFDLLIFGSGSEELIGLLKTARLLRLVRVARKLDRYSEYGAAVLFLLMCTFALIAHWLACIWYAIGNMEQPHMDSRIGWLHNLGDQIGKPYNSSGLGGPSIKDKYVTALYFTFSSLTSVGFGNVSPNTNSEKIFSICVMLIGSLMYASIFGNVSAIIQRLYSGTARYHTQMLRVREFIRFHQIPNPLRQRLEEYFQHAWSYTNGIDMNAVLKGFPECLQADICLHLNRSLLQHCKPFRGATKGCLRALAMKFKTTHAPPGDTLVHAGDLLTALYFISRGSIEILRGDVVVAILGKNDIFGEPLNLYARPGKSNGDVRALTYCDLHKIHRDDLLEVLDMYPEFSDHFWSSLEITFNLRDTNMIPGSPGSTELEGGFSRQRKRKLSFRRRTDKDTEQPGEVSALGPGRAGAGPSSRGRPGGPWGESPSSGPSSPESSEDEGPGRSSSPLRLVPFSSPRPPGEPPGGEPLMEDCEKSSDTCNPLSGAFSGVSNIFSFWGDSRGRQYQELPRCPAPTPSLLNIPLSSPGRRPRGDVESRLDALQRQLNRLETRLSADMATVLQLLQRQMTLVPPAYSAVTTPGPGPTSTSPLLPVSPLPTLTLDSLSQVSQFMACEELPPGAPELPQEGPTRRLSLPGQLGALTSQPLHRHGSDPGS
For the compound `CCC1=C(CC2NCCc3cc(OC)c(OC)cc32)CC2c3ccccc3CCN2C1` (stereo not given), the hERG blockade was 46% (active). As for `CC(C)CC(=O)CC(O)C(Cl)(Cl)Cl` (stereo not given), the figure is -17% (inactive). Consider `NC(=O)c1ccc(C(=O)Nc2ccc([As](=O)(O)O)cc2)cc1`, for which the hERG blockade is 8.1% (inactive).

Regarding `COC(=O)C1c2cc3c(c(O)c2C(O)CC1(C)O)C(=O)c1c(O)cc2c(c1C3=O)OC1OC2(C)C(O)C(N(C)C)C1O` (stereo not given), the hERG blockade is 18.4% (inactive). In the case of `Nc1nnnn1CCO`, the hERG blockade is -1.1% (inactive). As for `CCOC(=O)C1C(O)CC2c3ccccc3-c3ccccc3C21` (stereo not given), the figure is -9.9% (inactive); as for `CC(C)c1ccc(C(O)(C(=O)O)c2ccc(C(C)C)cc2)cc1`, 7.38% (inactive).

Turning to `OC(CN1CC1)C(O)CN1CC1` (stereo not given), the hERG blockade is 3.04% (inactive).

With `COc1cc2cc(c1Cl)N(C)C(=O)CC(OC(=O)C(C)C)C1(C)OC1C(C)C1CC(O)(NC(=O)O1)C(OC)C=CC=C(C)C2` (stereo not given), the hERG blockade was 33% (active). As for `COc1cc(O)c2c(O)c3c(c4c2c1C1(C4)C(C)=CCCC1(C)C)C(O)C1(O)CC(=O)C(C(N)=O)=C(O)C1(O)C3=O` (stereo not given), the hERG blockade is 24.7% (active). `CCC1(O)C(=O)OCc2c1cc1n(c2=O)Cc2cc3c(NC(=O)CN)cccc3nc2-1` (stereo not given): the hERG blockade is 7.93% (inactive). As to `O=C(c1ccccc1)C1C(c2ccccc2[N+](=O)[O-])N1C1CCCCC1` (stereo not given), the hERG blockade was 24.1% (active). Turning to `CC(Br)(C(=O)O)C(Br)C(=O)O` (stereo not given), the hERG blockade was 11.1% (inactive).

With `COC(=O)C1C(=O)C(C(=O)OC)C2CCC1N2C` (stereo not given), the hERG blockade is -6.77% (inactive). For `NC(Cc1ccccc1)P(=O)(O)O` (stereo not given) the value was 1.7% (inactive); for `NC(CP(=O)(O)O)C(=O)O` (stereo not given), 0.269% (inactive). For `CCC1CN2CCc3cc(OC)c(OC)cc3C2CC1CC1NCCc2c1[nH]c1ccc(O)cc21` (stereo not given) the value was 35.8% (active); for `CC1(C)CCC(C)(C)c2c1ccc(O)c2Cc1c(O)ccc2c1C(C)(C)CCC2(C)C`, -7.52% (inactive). For `O=[As](O)(O)c1ccc(N=Nc2ccc(O)cc2)cc1` the value was -7.36% (inactive). As to `Cc1c(C(C)C2NCC(C)CC2O)ccc2c1CC1C2CC=C2CC(O)CCC21C` (stereo not given), the hERG blockade was 75.5% (active).

`NNc1c(C(N)=O)c2c(N)ncnc2n1C1OC(CO)C(O)C1O` (stereo not given): the hERG blockade was 6.28% (inactive).

Take `C[N+]1([O-])C2CCC1CC(OC(=O)C(CO)c1ccccc1)C2` (stereo not given): the hERG blockade is -12.1% (inactive).

Turning to `CC(=O)OC1CCC2(C)C(CCC3C2CC(=O)C2(C)C3CC(N3CC3)C2C(C)=O)C1` (stereo not given), the hERG blockade is 2.23% (inactive). Turning to `Nc1ccccc1O.O.O=C(O)C1[O][Sb][O]C1C(=O)O` (stereo not given), the hERG blockade is 16.3% (inactive). For `COC(=O)c1c(C)ccc2c(O)c3c(cc12)C(=O)c1c2c(cc(O)c1C3=O)C1(C)OC(C)(O2)C(O)C(N(C)C)C1O` (stereo not given) the value was 18.8% (inactive); for `CC1OC(OC2CC(O)C3(CO)C4C(O)CC5(C)C(C6=CC(=O)OC6)CCC5(O)C4CCC3(O)C2)C(O)C(O)C1O` (stereo not given), 2.43% (inactive).

For the compound `CN(C)CCC(C#N)(c1ccccc1)c1ccccc1`, the hERG blockade is 6.53% (inactive). For the compound `Cc1cc[c]([Sb]2[O]C(CO)C(C(O)C(O)C(=O)O)[O]2)cc1` (stereo not given), the hERG blockade is -4.77% (inactive). For `NCC(O)CSP(=O)(O)O` (stereo not given) the value was -13.3% (inactive). For `CC(O)CN(CCN(CC(C)O)CC(C)O)CC(C)O.O=[N+]([O-])[O-].[Cu+2]` (stereo not given), the hERG blockade is 13.4% (inactive). As for `O=c1[nH]cnc2[nH]cc(CN3CCCCC3)c12`, the hERG blockade was 1.35% (inactive). As for `CC12CN(CC[N+](C)(C)C)CC1(C)C1CCC2O1` (stereo not given), the hERG blockade was -0.461% (inactive). As for `NC(CCP(=O)(O)O)C(=O)O` (stereo not given), the hERG blockade is 5.51% (inactive). `c1ccc2c(c1)Sc1ccccc1N2CC1CN2CCC1CC2` (stereo not given): the hERG blockade is 69.3% (active). As for `C[As+](C)(c1ccc(Br)c([N+](=O)[O-])c1)c1ccc(Br)c([N+](=O)[O-])c1.O=[N+]([O-])[O-]`, the figure is 13.6% (inactive); as for `Nc1nc(N)c(N=Nc2ccc([As](=O)(O)O)c(O)c2)c(N)n1`, -5.01% (inactive); as for `CC(Br)C(=O)NC(CO)C(=O)O` (stereo not given), 16.5% (inactive). `C(=NCCN1CCOCC1)=NC1CCCCC1`: the hERG blockade was 6.97% (inactive). On to `O=P(O)(O)CCP(=O)(O)O`, for which the hERG blockade is -9.16% (inactive). For the compound `CC(C)CCC1(CCN)C(=O)NC(=O)NC1=O`, the hERG blockade was -21.5% (active). For `COc1ccc(CC(N)c2ccc(OC)cc2)cc1` (stereo not given) the value was 16.9% (inactive). For `c1nc(N2CC2)c2cnn(C3CCCCO3)c2n1` (stereo not given) the value was 4.58% (inactive); for `Cc1ccc(S(=O)(=O)OC2CN3CCC2CC3)cc1` (stereo not given), 2.18% (inactive); for `O=C(CCN1CC2CCC(CC2)C1)c1cccs1`, 29.2% (active). `O=C(O)CC1NCc2cc3ccccc3nc21` (stereo not given): the hERG blockade is -11.4% (inactive). Take `N#CS.N=C=S.N=C=S.[Cu+2].[NH2-].[NH2-].[NH2-].[NH2-].c1ccc2ncccc2c1`: the hERG blockade was 6.79% (inactive).

As for `CCSCCC(N)C(=O)O` (stereo not given), the hERG blockade was -2.21% (inactive). Consider `C[n+]1c(C=Cc2ccc(O)c3ncccc23)[se]c2ccccc21`, for which the hERG blockade was 24% (active). For `O=C(O)C[O][Sb][O]CC(=O)O` the value was 2.23% (inactive); for `CC1(C)CC(=N[N-]C(N)=[SH+])CC(C)(C)N1.CC1(C)CC(=N[N-]C(N)=[SH+])CC(C)(C)N1.[Ni]`, -0.871% (inactive). Regarding `CCC1(CCSC(=N)N)C(=O)NC(=O)NC1=O`, the hERG blockade was -24.7% (active).

Take `S=P(C1CCCCC1)(C1CCCCC1)C(c1cccnc1)N1CCCC1` (stereo not given): the hERG blockade was 1.56% (inactive). For `Oc1ccc(CCNCc2cc3c(cc2Br)OCO3)cc1` the value was -0.605% (inactive). For `CC1=C2C(=O)C3C(CC=C4CC(O)CCC43C)C2CCC12OC1CC(C)CNC1C2C` (stereo not given) the value was 18.8% (inactive); for `NNc1nncn1N`, -1.06% (inactive); for `CC1C(C)N1CC(O)Cn1ccnc1[N+](=O)[O-]` (stereo not given), 8.14% (inactive). For `O=[As](O)(O)c1ccc(NCc2ccccc2)cc1` the value was -4.95% (inactive); for `O=S(=O)(O)C(=Cc1ccccc1)c1ccccc1` (tested in a mixture with another compound), -5.32% (inactive).

Take `COc1cccc2c1C(=O)c1c(O)c3c(c(O)c1C2=O)CC(O)(C(C)=NO)CC3OC1CC(N)C(O)C(C)O1` (stereo not given): the hERG blockade is 36.3% (active). For `CC1=NN(c2ccc(S(=O)(=O)O)cc2C)C(=[OH+])C1N=Nc1cc(S(=O)(=O)[O-])ccc1C(=O)O.[Cr].[OH-]` (stereo not given) the value was -5.52% (inactive); for `COc1cc2c(cc1OC)C13CCN4CC5=CCOC(CC(=O)O)C(C5CC41)C3N2` (stereo not given), 2.07% (inactive); for `Nc1nc2c(ncn2C2OC(CO)C(O)C2O)c(=[SH+])[nH]1.O=[N+]([O-])c1ccc(O)[c]([Hg])c1` (stereo not given), 5.92% (inactive). For `Cc1ccc(C2(c3ccc(C)c(O)c3C)CCN(C)CC2)c(C)c1O` the value was 21.1% (active). For `CSCCC(N)P(C)(=O)O` (stereo not given) the value was -4.74% (inactive); for `COc1cc2c(cc1OC)C13CC[N+]4(C)CC5=CCOC6CC(=O)N2C1C6C5CC34O` (stereo not given), 0.126% (inactive); for `CC(C)c1ccc(C(c2c(O)c3ccccc3oc2=O)c2c(O)c3ccccc3oc2=O)cc1`, 15.3% (inactive). Take `O=C(O)C(Br)C(Br)C(=O)O` (stereo not given): the hERG blockade was 10.9% (inactive). As for `c1cc(CCN2CCCCC2)ccn1`, the figure is -7.49% (inactive). With `CC1(C)N=C(N)N=C(N)N1c1cccc(C(=O)Nc2ccc(S(=O)(=O)F)cc2)c1`, the hERG blockade was 24.1% (active). As for `CC(Br)CN(CC(C)Br)c1ccc2c(c1)Cc1ccccc1-2` (stereo not given), the figure is 3.41% (inactive).

On to `CCCOC(=O)C1C2CCC(O2)C1C(=O)O` (stereo not given), for which the hERG blockade is 8.66% (inactive). For `Cc1ccc(OP(=O)(Oc2ccc(C)cc2)N2C=Cc3ccccc3C2C#N)cc1` (stereo not given) the value was 0.907% (inactive); for `CCNCCC1(CC)C(=O)NC(=O)NC1=O`, -21.7% (active). On to `CC1=NN(c2ccccc2)C(=O)C1N=Nc1ccc([As](=O)(O)O)c(O)c1` (stereo not given), for which the hERG blockade is 32.9% (active). For `CC(=O)OC1CC2(C)C(=CC1C1SCCS1)CCC1C2CCC2(C)C(OC(C)=O)CCC12` (stereo not given) the value was 4.12% (inactive); for `O=[As](O)(O)c1ccc(Cc2ccc([As](=O)(O)O)cc2)cc1`, -1.48% (inactive). Take `O=C(O)C1C2c3ccccc3C(c3ccccc32)C1C(=O)NCC1CC1` (stereo not given): the hERG blockade is -8.3% (inactive). For `CN1CC(C(=O)NC2(C)OC3(O)C4CCCN4C(=O)C(Cc4ccccc4)N3C2=O)C=C2c3cccc4[nH]cc(c34)CC21` (stereo not given), the hERG blockade is 6.97% (inactive).

Regarding `O=C(O)CC1OCC=C2CN3CCC45c6ccccc6NC4C1C2CC35` (stereo not given), the hERG blockade was -7.07% (inactive). Regarding `O.O.[NH-]C1(C(=O)O)CCCC1.[NH-]C1(C(=O)O)CCCC1.[Ni+2]`, the hERG blockade was 1.76% (inactive). For `N=C(N)n1cc(C=NN=C(N)N)cn1` the value was 47.3% (active). As to `O=C(O)c1cc(N=Nc2ccc([As](=O)(O)O)cc2)ccc1O`, the hERG blockade was 3.08% (inactive). Turning to `NC(CCl)=NC1CN2CCC1CC2` (stereo not given), the hERG blockade is -4.96% (inactive). For `ClCC[N+]12CC[N+](CCCl)(CC1)C2` (tested in a mixture with another compound) the value was 11.5% (inactive).

`COc1ccc(CC2C(=O)NC(C)C(=O)N(C)C3C(=O)N(C)C(Cc4ccc(O)c(c4)Oc4ccc(cc4)C3O)C(=O)NC(C)C(=O)NC(C)C(=O)N2C)cc1` (stereo not given): the hERG blockade was 6.31% (inactive). Take `CC(=O)OC1=CC2=CCC3C4CCC(=O)C4(C)CC(=O)C3(S)C2(C)CC1` (stereo not given): the hERG blockade was -3.78% (inactive).

For `NCCSC(c1ccccc1)c1ccccc1`, the hERG blockade is 21.8% (active). With `Cc1ncc([N+](=O)[O-])n1CCN=[N+]=[N-]`, the hERG blockade is -3.49% (inactive). Consider `Nc1c(C(=O)Nc2ccc([As](=O)(O)O)cc2)cnc2nnnn12`, for which the hERG blockade was 6.38% (inactive). As for `COc1cc2c3cc1Oc1c(O)c(OC)cc4c1C(Cc1ccc(cc1)Oc1cc(ccc1O)CC3N(C)CC2)N(C)CC4` (stereo not given), the figure is 38.6% (active); as for `c1ccc(C[N+]23CN4CN(CN(C4)C2)C3)cc1`, -14.9% (inactive). For `COc1cc2c(cc1O)CC1c3c(cc(O)c(OC)c3-2)CCN1C` (stereo not given) the value was 4.49% (inactive); for `CC12Cc3cnc(-c4ccccc4)nc3CC1CCC1C2CCC2(C)C1CCC2(C)O` (stereo not given), 6.41% (inactive); for `CN(C)CCCNc1c2c(nc3ccc(Cl)cc13)CCCC2`, 65.9% (active). As for `CC1CCC2(NC1)OC1CC3C4CC=C5CC(O)CCC5(C)C4CCC3(C)C1C2C` (stereo not given), the figure is 5.44% (inactive).
